In the supplement of paper PMC12350171:
Structures can show the parent of a compound that is named as a salt. Values without a mark were called inactive.

Experiments:
Conditions in all cases: 20 µM
[1] = test system: Salmonella enterica typhimurium; experiment: growth AUC normalised to DMSO control (fraction of control); higher = less growth inhibition, active = hit call of the paper
Procedure, shortened: (§1)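 After two anaerobic passages, pathogens were added at a starting OD578 of 0.01 to pre-reduced mGAM plates holding compound at 20 μM with 1% DMSO; hemin and NAD were supplemented for Haemophilus parainfluenzae. Sealed with breathable membranes, plates were read at OD578 hourly for 24 h, in three biological replicates. The trapezoidal rule, applied up to the exponential-to-stationary transition, gave the growth-curve AUC, which was normalised to DMSO controls on the same plate.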

Shigella flexneri = experiment: as above
Procedure, shortened: as §1

Vibrio cholerae = experiment: as above
Procedure, shortened: as §1

[2] = test system: Yersinia pseudotuberculosis; experiment: as above
Procedure, shortened: as §1

P. vulgatus RND KO = experiment: growth AUC normalised to DMSO control (median) (fraction of control); higher = less growth inhibition, active = hit call of the paper
Procedure, shortened: (§2)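 Anaerobic growth was tracked hourly at OD578 for 24 h in 96-well plates of mGAM seeded at OD578 0.01 with each approved-drug library compound at 20 μM and 1% DMSO. Strains had first been passaged twice overnight without oxygen. Three biological replicates were run. The reported median is the area under the curve, calculated by the trapezoidal rule on curves truncated at entry into stationary phase and normalised to vehicle wells on the same plate.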

P. vulgatus WT = experiment: as above
Procedure, shortened: as §2

[3] = test system: S. enterica typhimurium WT; experiment: as above
Procedure, shortened: as §2

[4] = test system: S. enterica typhimurium tolC KO; experiment: as above
Procedure, shortened: as §2
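Throughout, for growth AUC normalised to DMSO control (median): active when median AUC fell below 0.1.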

Structure (SMILES) | growth AUC normalised to DMSO control [1] | growth AUC normalised to DMSO control (Shigella flexneri) | growth AUC normalised to DMSO control (Vibrio cholerae) | growth AUC normalised to DMSO control [2] | growth AUC normalised to DMSO control (P. vulgatus RND KO) | growth AUC normalised to DMSO control (P. vulgatus WT) | growth AUC normalised to DMSO control [3] | growth AUC normalised to DMSO control [4]
CC(NCCC(c1ccccc1)c1ccccc1)c1ccccc1 (stereo not given) [Fendiline hydrochloride] | 1.01 | 1.02 | 0.86 | 0.996 | 0.978 | 0.977 | 1 | 0.95
CC(C)(C)NC[C@@H](O)COc1cccc2c1CCCC2=O [(+) Levobunolol hydrochloride] | 0.982 | 0.943 | 0.978 | 0.987 | 0.999 | 0.975 | 0.993 | 0.993
CN(C)CCOC(c1ccc(Cl)cc1)c1ccccn1 (stereo not given) [Carbinoxamine maleate salt] | 1.01 | 1.08 | 1.04 | 0.989 | 1.07 | 1.09 | 1 | 0.997
Cc1cc(=O)n(-c2ccccc2)n1C [Antipyrine] | 1 | 1.01 | 1.01 | 1 | 1 | 1.04 | 0.989 | 1.01
Cc1cnc(NC(=O)C2=C(O)c3ccccc3S(=O)(=O)N2C)s1 [Meloxicam] | 1.01 | 0.953 | 0.837 (active) | 1 | 0.982 | 0.991 | 0.994 | 0.947
CCCC1O[C@@H]2C[C@H]3[C@@H]4CCC5=CC(=O)C=C[C@]5(C)[C@H]4[C@@H](O)C[C@]3(C)[C@]2(C(=O)CO)O1 (stereo not given in full) [Budesonide] | 0.978 | 0.995 | 0.987 | 0.989 | 0.968 | 0.999 | 0.991 | 0.984
CSc1ccc2c(c1)N(CCC1CCCCN1C)c1ccccc1S2 (stereo not given) [Thioridazine hydrochloride] | 0.978 | 1 | 0.957 | 0.975 | 0.88 | 0.796 | 0.99 | 0.957
CS(=O)(=O)c1ccc(C2=C(c3ccccc3)C(=O)OC2)cc1 [Rofecoxib] | 1.01 | 0.99 | 1.02 | 0.995 | 1 | 1.03 | 1 | 0.98
CCC(NC(C)C)C(O)c1ccc(O)c(O)c1 (stereo not given) [Isoetharine mesylate salt] | 0.999 | 1 | 0.995 | 1 | 0.994 | 1.01 | 0.999 | 0.994
CC/C(=C(/CC)c1ccc(O)cc1)c1ccc(O)cc1 [Diethylstilbestrol] | 1 | 0.983 | 0.93 | 0.973 | 0.744 | 0.827 | 1 | 0.827
CCN(CC)CCNC(C(=O)OCCC(C)C)c1ccccc1 (stereo not given) [Camylofine chlorhydrate] | 0.992 | 0.991 | 0.953 | 0.997 | 1.01 | 1.02 | 1 | 0.973
Cc1cccc(C)c1NC(=O)CN1CCN(CCCC(c2ccc(F)cc2)c2ccc(F)cc2)CC1 [Lidoflazine] | 1.01 | 1.02 | 1.01 | 1.02 | 1.04 | 1.04 | 1.01 | 0.938
C[N+](C)(C)CCOC(N)=O [Carbachol chloride] | 1.03 | 1.07 | 1.08 | 1.01 | 1.09 | 1.05 | 1.01 | 1.01
CCN1CCC[C@H]1CNC(=O)c1c(O)c(Cl)cc(Cl)c1OC [Raclopride] | 1 | 0.983 | 0.985 | 0.951 | 1.04 | 1.04 | 0.994 | 1
COc1cc(OC)c(C(=O)CCCN2CCCC2)c(OC)c1 [Buflomedil hydrochloride] | 1 | 0.997 | 0.997 | 1.01 | 0.997 | 0.994 | 0.995 | 1
NCC[C@H](O)C(=O)N[C@@H]1C[C@H](N)[C@@H](O[C@H]2O[C@H](CN)[C@@H](O)[C@H](O)[C@H]2O)[C@H](O)[C@H]1O[C@H]1O[C@H](CO)[C@@H](O)[C@H](N)[C@H]1O [Amikacin hydrate] | 0.922 (active) | 0.985 | 1.01 | 0.122 (active) | 1.02 | 1.04 | 1 | 0.995
Cc1cc(C(C)(C)C)c(O)c(C)c1CC1=NCCN1 [Oxymetazoline hydrochloride] | 0.997 | 0.994 | 1 | 1 | 0.994 | 0.988 | 1.01 | 0.985
CO[C@H]1/C=C/O[C@@]2(C)Oc3c(C)c(O)c4c(O)c(c(/C=N/N5CCN(C6CCCC6)CC5)c(O)c4c3C2=O)NC(=O)/C(C)=C\C=C\[C@H](C)[C@H](O)[C@@H](C)[C@@H](O)[C@@H](C)[C@H](OC(C)=O)[C@@H]1C [Rifapentine] | 0.258 (active) | 0.588 (active) | 1.03 | 0.0449 (active) | 0.0203 (active) | 0.0164 (active) | 0.78 | 0.716
CC(C)C(=O)Nc1ccc([N+](=O)[O-])c(C(F)(F)F)c1 [Flutamide] | 1.01 | 1.04 | 1.01 | 0.988 | 1 | 1.01 | 0.985 | 0.96
CCCCNc1c(C(=O)OCC)c(C)nc2c1cnn2CC [Tracazolate hydrochloride] | 1 | 1.03 | 1.04 | 0.996 | 0.978 | 0.983 | 0.999 | 0.952
Nc1ccc(S(N)(=O)=O)cc1 [Sulfanilamide] | 1.03 | 1.04 | 1.05 | 1.01 | 1.03 | 1.06 | 0.993 | 1
Nc1nc2c(ncn2COC(CO)CO)c(=O)[nH]1 [Ganciclovir] | 0.988 | 0.996 | 1 | 0.99 | 0.978 | 0.971 | 0.992 | 0.993
C=CCc1ccccc1OCC(O)CNC(C)C (stereo not given) [Alprenolol hydrochloride] | 1.01 | 1.06 | 1.04 | 1.01 | 1.07 | 1.08 | 0.995 | 0.997
CN1CCN(CCCN2c3ccccc3Sc3ccc(S(=O)(=O)N(C)C)cc32)CC1 [Thioproperazine dimesylate] | 0.999 | 0.986 | 0.968 | 1 | 1.03 | 1.01 | 0.994 | 0.96
NS(=O)(=O)c1cc2c(cc1Cl)NC(C(Cl)Cl)NS2(=O)=O (stereo not given) [Trichlormethiazide] | 0.974 | 1.04 | 0.957 | 0.986 | 0.974 | 0.982 | 1.01 | 0.999
CCN(CC)CCNC(=O)c1cc(Br)c(N)cc1OC [Bromopride] | 1.01 | 1.01 | 1.01 | 1 | 1 | 1.01 | 1.01 | 1.01
O=C(c1ccc(OCCN2CCCCC2)cc1)c1c(-c2ccc(O)cc2)sc2cc(O)ccc12 [Raloxifene hydrochloride] | 1.01 | 0.992 | 0.988 | 0.981 | 1.06 | 1.01 | 1.02 | 1.01
CN[C@H](CC(C)C)C(=O)N[C@H]1C(=O)N[C@@H](CC(N)=O)C(=O)N[C@H]2C(=O)N[C@H]3C(=O)N[C@H](C(=O)N[C@H](C(=O)O)c4cc(O)cc(O)c4-c4cc3ccc4O)[C@H](O)c3ccc(c(Cl)c3)Oc3cc2cc(c3O[C@@H]2O[C@H](CO)[C@@H](O)[C@H](O)[C@H]2O[C@H]2C[C@](C)(N)[C@H](O)[C@H](C)O2)Oc2ccc(cc2Cl)[C@H]1O [Vancomycin hydrochloride] | 0.986 | 0.984 | 1.01 | 0.981 | 0.014 (active) | 0.0118 (active) | 0.996 | 0.996
Nc1nc(N)c2nc(-c3ccccc3)c(N)nc2n1 [Triamterene] | 0.942 | 1.06 | 0.99 | 0.95 | 0.973 | 0.971 | 0.954 | 0.939
CC(C)/N=c1\cc2n(-c3ccc(Cl)cc3)c3ccccc3nc-2cc1Nc1ccc(Cl)cc1 [Clofazimine] | 0.99 | 0.996 | 1 | 1.03 | 0.0291 (active) | 0.0974 (active) | 0.972 | 1.02
